High-throughput results deposited in PubChem by National Center for Advancing Translational Sciences (NCATS).
A selection: hits, their analogues and other compounds. The true share with any hit is near 3.7%.
FEN1 inhibitor: blocks human flap endonuclease 1 | P39748 | Recombinant FEN1 flap cleavage, fluorescence, 15 min | Potency, µM (top dose mostly 114 µM), most hits filed as inhibitors | 390,000 compounds, 0.35% hits; also: nearly all actives have a fitted effect of over 65% in size
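Compounds are tested as a concentration series against 10 nM FEN1; after a 15 min room-temperature preincubation, 50 nM substrate starts cleavage, with plate reads at 0 and 15 min. Normalized responses are fitted by a Hill equation.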
PLK1 PBD block: inhibitors of human PLK1 polo-box domain binding. P53350. 360,000 compounds, 2.8% hits. AID 720504. Plk1 PBD binding of FITC phosphopeptide, fluorescence polarization. Potency, µM, most hits filed as inhibitors; also: series mostly up to about 57 µM; nearly all actives have a fitted effect of over 65% in size
TCR activator: activators of T cell receptors. primary human leukocytes, anti-CD3, IL-2 HTRF, 48 h. Potency, µM (highest dose often 9.22 µM), most hits filed as activators. 330,000 tested, under 10 active. AID 504894
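HTRF read-out of IL-2 secretion: europium cryptate donor excited at 320nm, d2 acceptor emission at 665nm. Cells were primary human leukocytes incubated 48 hr with compounds and a-CD3 beads, supplying TCR signal only.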
PI5P4K alpha inh: PI5P4K alpha (human) kinase inhibition; P48426; PI5P4Kalpha enzyme, ADP-Glo luminescence, 60 min; stronger effect = lower value; max response, %; 330,000 compounds, 1.2% hits; AID 652105; active = max response of -50% or lower; inconclusive = between -30% and -50%; inactive = -30% or higher; also: value at the top dose of about 77 µM
Target sequence (P48426 whole entry, looked up): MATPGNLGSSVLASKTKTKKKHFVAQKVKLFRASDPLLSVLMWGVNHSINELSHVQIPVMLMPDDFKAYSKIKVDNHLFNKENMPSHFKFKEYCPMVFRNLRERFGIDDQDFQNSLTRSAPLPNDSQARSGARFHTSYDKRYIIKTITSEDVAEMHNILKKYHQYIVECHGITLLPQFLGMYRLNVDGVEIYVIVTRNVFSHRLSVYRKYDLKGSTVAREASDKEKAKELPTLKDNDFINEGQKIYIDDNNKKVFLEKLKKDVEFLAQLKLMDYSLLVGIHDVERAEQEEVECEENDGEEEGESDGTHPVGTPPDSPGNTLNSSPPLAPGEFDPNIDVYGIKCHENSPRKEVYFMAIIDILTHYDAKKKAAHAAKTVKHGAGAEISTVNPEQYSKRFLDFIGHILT
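PI5P4Kalpha ADP-Glo assay; 5 microM ATP final; 60 min RT reaction; HEPES pH 7.4/EGTA/CHAPS, 5% DMSO; controls lacking substrate or enzyme; luminescent end-point.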
VDR inhibitor: inhibitors of human vitamin D receptor; AID 504847; P11473; Potency, µM, hits mostly inhibitors; VDR-SRC2-3 peptide fluorescence polarization, 2 h; 400,000 compounds, 0.93% hits
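Measured by FP: displacement of SRC2-3 coactivator peptide from VDR by library compounds, following a two-hour ambient incubation.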
WRN inhibitor: WRN helicase (human) inhibition | Q14191 | WRN helicase unwinding, fluorescent forked duplex, kinetic | Potency, µM (series often up to 114 µM), usual class: inhibitors | 360,000 compounds, 0.46% hits | AID 651768; also: nearly all actives have a fitted effect of over 55% in size
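WRN at 20 nM final preincubated with compound 15 min at room temperature; reaction started with 100 nM fluorophore/quencher forked duplex oligonucleotide and 2 mM ATP final. Unwinding followed kinetically by red fluorescence (ex 525, em 598 nm).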
Hits are given with their value; n = inactive; u = inconclusive; x = not tested or not shown; [ ] = another dose, or the depositor's remark. Unless noted, calls follow the shape of the dose curve; as a rule, active = well fitted curve in the direction sought with a large enough effect; inconclusive = small, poorly fitted or top-dose-only effect, or another doubt; inactive = no such curve, though single readings can be large; an effect the other way counts as inactive or inconclusive.

SMILES	FEN1 inhibitor	PLK1 PBD block	TCR activator	PI5P4K alpha inh	VDR inhibitor	WRN inhibitor
O=C(COc1ccccc1C(=O)Nc1ccccc1)Nc1ccc(Br)cc1	n	x	x	x	x	x
CCCCCCCCCC[n+]1cccc2cc(Br)ccc21	n	x	x	x	x	x
CC1CCN(S(=O)(=O)c2ccc3c(c2)N(C)C(=O)CC(=O)N3C)CC1	n	13.4µM	n	n	n	n
CCCCn1cc(S(=O)(=O)c2cc(C)ccc2C)c(=O)c2cc(F)c(F)cc21	n	x	x	x	n	x
COc1ccc(N2CCN(C3(c4ccccc4)C(=O)c4ccccc4C3=O)CC2)cc1	n	x	x	x	n	x
c1csc(CNc2cc(-c3ccoc3)ncn2)c1	x	x	x	x	20µM	x
Cc1c(C(=O)NCc2ccc3c(c2)OCCO3)sc(=O)n1Cc1ccc2c(c1)OCO2	x	n	x	n	x	n
O=S(=O)(c1ccc(Br)cc1)c1nnn2c1nc(NCCc1ccccc1)c1sccc12	n	x	x	x	n	x
CCCCNC(=O)CSc1nnc(-c2cccc(S(=O)(=O)N3CCOCC3)c2)o1	n	n	n	n	n	n
CCOC(=O)C1=C(C)N(CCCC(=O)O)C(=O)NC1c1ccc(Cl)cc1 (configuration not stated)	n	n	n	-93.1	n	n
COc1ccc(C(c2nnnn2CC2CCCO2)N2CCN(c3ccc(F)cc3)CC2)cc1 (configuration not stated)	n	24µM	n	n	n	n
COc1ccc(/C=N/N2CCOCC2)cc1O	n	n	n	n	n	n
CC(C)OC(=O)c1cc(-c2ccc(C=O)o2)ccc1Cl	n	n	n	n	n	n
CCCC(=O)C1=C(c2ccc(C)cc2)N(C(=O)CCC)n2cnnc2S1	n	x	x	x	n	x
CC(=O)N1CCc2cc(Br)cc(S(=O)(=O)CCC(=O)N3CCN(c4cccc(C)c4C)CC3)c21	n	x	x	x	n	x
CC(C)(C)n1ncc2c(=O)n(Cc3ccccc3C(F)(F)F)cnc21	n	x	x	x	x	x
Oc1c(CN2CCc3ccccc3C2)cc(Cl)c2cccnc12	39.8µM	29.9µM	n	n	n	n
Cc1nc(-c2ccc(F)cc2)sc1CCNC(=O)c1ccco1	n	x	x	x	n	x
Clc1ccccc1Nc1nc(NCc2ccccc2)nc2ccsc12	x	n	x	n	x	n
CC(=O)Oc1cc(-c2coc3cc(OC(C)=O)c(OC(C)=O)c(OC(C)=O)c3c2=O)cc(OC(C)=O)c1OC(C)=O	x	x	x	x	17.8µM	x
O=C(/C=C/c1cccc(Br)c1)Nc1nn[nH]n1	n	n	n	-69	n	n
O=C1CC[C@@H](O)CCN1CC[C@H](Sc1ccccc1)c1ccccc1	n	n	n	n	n	n
CN(Cc1ccccc1)Cc1c(O)ccc2ccccc12	n	u	n	n	u	n
O=C1/C(=C/c2ccccc2O)SC(=S)N1Cc1cccnc1	n	u	n	-51	u	n
CC(C)CN(Cc1cc(=O)oc2cc(-c3ccccc3)c(O)cc12)CC(C)C	n	30µM	n	n	n	n
SMILES	FEN1 inhibitor	PLK1 PBD block	TCR activator	PI5P4K alpha inh	VDR inhibitor	WRN inhibitor
O=c1oc2cc(O)ccc2cc1-c1nc2c(s1)CCc1ccccc1-2	n	3.77µM	n	n	n	n
O=c1cc(-c2ccccc2)n2c(SCc3cccc([N+](=O)[O-])c3)nnc2[nH]1	n	x	x	x	n	x
CCOC(=O)C1=C(C)N(CCCC(=O)O)C(=O)NC1c1ccccc1OS(=O)(=O)c1ccc(C)cc1 (configuration not stated)	n	n	n	-85	n	n
CCOc1ccc(NC(=O)CSc2nnc3c(n2)[nH]c2ccc(S(=O)(=O)N4CCCCC4)cc23)cc1	n	x	x	x	n	x
O=C(Cc1cccs1)Nc1ccc(-c2nc3ccccc3[nH]2)cc1	n	30µM	n	n	n	n
COc1ccc(OC)c(/C=C/c2c3ccccc3cc[n+]2C)c1	n	x	x	x	x	x
CC1CCc2nc3ncn(CC(=O)Nc4cccc(C#N)c4)c(=O)c3cc2C1 (configuration not stated)	n	x	x	x	n	x
CC(=O)NC(CCS(C)(=O)=O)C(=O)Nc1nccs1 (configuration not stated)	n	27µM	n	n	n	n
Cc1ccc(-n2c(C)nn(Cc3ccc([N+](=O)[O-])cc3)c2=O)cc1	n	n	n	n	n	n
CCn1c2ccccc2c2cc(/C=N/n3c(-c4cc(C)[nH]n4)n[nH]c3=S)ccc21	u	n	n	-60	n	n[11.6 µM]
O=C(COc1ccccc1C(=O)Nc1cccc([N+](=O)[O-])c1)Nc1ccc(Br)cc1	n	x	x	x	x	x
CN1/C(=C/c2cc[n+](C)c3ccccc23)C=Cc2ccccc21	44.7µM	n	n	n	n	28.2µM
